The panel holds about 83,000 compounds, 20% with a hit somewhere; the sample as a whole holds those more often.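 Cells were grown in 96-well plates and exposed to the test compound at a single concentration for 48 hours; results are reported as percent growth, with values below 10 considered active.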 Values without a mark were called inactive. Active and inactive are the calls of the source.
Tests used:
Assay in all cases: NCI-60 one-dose screen, 48 h (100 = growth as untreated, 0 = no growth, -100 = all killed)
Conditions in all cases: 10 µM unless noted
NCI-H23 lung = tested on: NCI-H23 lung
NCI-H226 lung = tested on: NCI-H226 lung
NCI-H322M lung = tested on: NCI-H322M lung
HOP-62 NSCLC = tested on: HOP-62 NSCLC
NCI-H460 lung = tested on: NCI-H460 lung
NCI-H522 lung = tested on: NCI-H522 lung
A549/ATCC NSCLC = tested on: A549/ATCC NSCLC
786-0 renal = tested on: 786-0 renal
COLO 205 colon = tested on: COLO 205 colon
DU-145 prostate = tested on: DU-145 prostate
K-562 leukemia = tested on: K-562 leukemia
MALME-3M melanoma = tested on: MALME-3M melanoma
MDA-MB-231 breast = tested on: MDA-MB-231 breast
RXF 393 renal = tested on: RXF 393 renal
SF-268 CNS = tested on: SF-268 CNS
SF-295 CNS = tested on: SF-295 CNS
SF-539 CNS = tested on: SF-539 CNS
UACC-257 melanoma = tested on: UACC-257 melanoma
M14 melanoma = tested on: M14 melanoma

SMILES	growth (NCI-H23 lung)	growth (NCI-H226 lung)	growth (NCI-H322M lung)	growth (HOP-62 NSCLC)	growth (NCI-H460 lung)	growth (NCI-H522 lung)	growth (A549/ATCC NSCLC)	growth (786-0 renal)	growth (COLO 205 colon)	growth (DU-145 prostate)	growth (K-562 leukemia)	growth (MALME-3M melanoma)	growth (MDA-MB-231 breast)	growth (RXF 393 renal)	growth (SF-268 CNS)	growth (SF-295 CNS)	growth (SF-539 CNS)	growth (UACC-257 melanoma)	growth (M14 melanoma)
COc1ccc2c(c1)C1=NN(C(=O)CO)[C@H](c3ccc(OC(F)(F)F)cc3)[C@@H]1CC2	92.2%	84.5%	130%	97.4%	103%	82.6%	89.3%	103%	110%	105%	102%	101%	94.7%	-19.9% (active)	94.8%	90.4%	93.2%	123%	115%
O=[N+]([O-])c1ccc(N/N=C\c2ccc(O)cc2O)nc1	44.9%	85%	39.7%	33.7%	19.6%	10.9%	25.6%	18.4%	65.9%	50.7%	22.4%	57.8%	52.9%	36.3%	37.3%	28.5%	37.5%	41.3%	8.7% (active)
COc1ccc(/C=C/c2nc3ccccc3c(=O)n2-c2ccc(C#Cc3ccc(C(C)(C)C)cc3)cc2C)c(OC)c1	94%	87.3%	101%	112%	85%	70.2%	91.2%	101%	97.9%	109%	63.9%	94.8%	89.5%	113%	96.9%	101%	97.1%	72.8%	96.8%
COc1cc(C2CC(c3ccc(C)cc3)=NN2C=O)ccc1Oc1ccnc2cc(Cl)ccc12 (centres undefined)	58.6%	49.1%	91.1%	3.38% (active)	62.7%	28.3%	67.8%	18%	108%	89%	109%	98%	36.1%	0.362% (active)	16.3%	1.79% (active)	4.72% (active)	103%	106%
CC(=O)Nc1c(Br)cc2c(c1Br)Cc1cc(Br)ccc1-2	72.8%	85%	88.2%	29.1%	38.8%	76%	20.8%	87%	35%	91.9%	80.5%	99.2%	51.1%	92%	69.9%	-18.8% (active)	86.5%	89.1%	62.4%
C=C1C(=O)O[C@H]2[C@H]1CC/C(COC(=O)NCc1ccc(Cn3c(=O)sn(CCCl)c3=O)cc1)=C\CC[C@@]1(C)O[C@@H]21	103%	79.8%	95.1%	75.3%	97.8%	-68% (active)	86%	32.4%	-48.1% (active)	36.9%	-13% (active)	-28.3% (active)	73.5%	5.98% (active)	85.2%	107%	83.1%	49.8%	29.5%
CC1OC(n2c3ccccc3c3c4c(c5c6ccccc6[nH]c5c32)C(=O)N(CCN[C@H]2CCC[C@@H]2N)C4=O)CC(O)C1O (some centres undefined)	33.8%	40.5%	54.2%	30.2%	2.3% (active)	16.9%	25.2%	50.2%	11.5%	44.5%	10.2%	45.3%	37.5%	63%	33.5%	25.6%	35.3%	54.9%	36.1%
Nc1cc(C(=O)O)cc(C(=O)O)c1	108%	108%	102%	98.1%	112%	91%	108%	96.8%	99%	145%	96.6%	92.8%	102%	128%	115%	113%	103%	110%	98.9%
COc1cc(Nc2ncccc2/C=C/C(=O)c2cc(OC)c(OC)c(OC)c2)cc(OC)c1OC	81.7%	82.9%	102%	92.7%	79.7%	87.8%	68.8%	91.7%	75.2%	80.6%	45.5%	103%	93.3%	86%	83.3%	84.2%	78.9%	67%	86.7%
CN1C(=O)C(C2=NNC(c3ccccc3C(=O)O)C2)C(=O)N(C)C1=O (centres undefined)	106%	99.8%	87.8%	98.3%	106%	83.7%	98.6%	101%	108%	113%	94.1%	111%	109%	106%	98.8%	101%	108%	97.1%	103%
CCCCCCCOc1cccc(/C=C2\N=C3SCCCN3C2=O)c1	97.3%	93.7%	101%	108%	103%	62.3%	91.8%	92.5%	92.9%	94.5%	90.4%	139%	87.7%	116%	103%	93.8%	111%	114%	102%
COc1cccc(/C=N\Nc2ccc([N+](=O)[O-])cn2)c1O	38%	81.5%	32%	46.4%	18%	12.7%	57%	64.5%	134%	51.6%	44.1%	60.9%	42.4%	72.8%	37.1%	3.86% (active)	50.6%	16.2%	38.8%
C=C(C)[C@@H]1CC[C@]2(C(=O)O)CC[C@]3(C)[C@H](CC[C@@H]4[C@@]5(C)C[C@@H](CC#Cc6ccc(C(C)=O)s6)[C@H](O)C(C)(C)[C@@H]5CC[C@]43C)[C@@H]12	60.9%	77.1%	41.3%	50%	42.7%	26%	6.44% (active)	58.6%	59.5%	57.2%	34.7%	82.6%	91.9%	74.3%	61.6%	48.9%	83.4%	40.2%	76%
C=C1C(=O)O[C@H]2[C@H]1CC/C(COC(=O)NCc1c[nH]c3ccc(OC)cc13)=C\CC[C@@]1(C)O[C@@H]21	51.6%	27.9%	84.9%	49.2%	33.7%	-72.8% (active)	29.6%	-59.2% (active)	-69.2% (active)	-10.4% (active)	3.23% (active)	-31% (active)	-6.78% (active)	-93.3% (active)	45.2%	63.5%	-23.3% (active)	-16.3% (active)	-48% (active)
CNC(=O)OC1C(O[C@H]2C[C@H]3[C@@H]4CC=C5C[C@@H](O)CC[C@]5(C)[C@H]4CC[C@]3(C)[C@H]2[C@H](C)C(=O)CCC(C)C)OCC(O)C1OC1OCC(O)C(O)C1OC(=O)c1ccc(OC)cc1 (some centres undefined)	39.3%	3.4% (active)	57.6%	0.544% (active)	1.55% (active)	-35.8% (active)	11.5%	-14.3% (active)	-42.8% (active)	42%	-20.5% (active)	4.11% (active)	32.5%	-64.4% (active)	0.344% (active)	-63.3% (active)	-53.5% (active)	-54.9% (active)	-65.5% (active)
C=CCN1C(=O)/C(=c2\sc3n(c2=O)C2C(NN=3)N(CC)C(=O)N2CC)c2ccccc21 (centres undefined)	26.7%	62.7%	49.4%	32.4%	9.1% (active)	-15.9% (active)	23.9%	32.3%	-14.2% (active)	17%	10%	66%	47.1%	7.25% (active)	47.3%	12.9%	4.08% (active)	63.3%	14.4%

Reference: PubChem BioAssay (NCI)
